A selection: hits, their analogues and other compounds. The true share with any hit is near 3.5%.
GPR151 ag: human GPR151 activation; PathHunter beta-arrestin GPR151 cells, luminescence; 1% of 650,000 active; activation, % at 11.2 µM; Q8TDV0; in the data active = activation above about 4.9%
MITF inh: inhibitors of human MITF; O75030; AlphaScreen MITF homodimerization, bead proximity signal; inhibition, % at 2.6 µM; 0.91% of 650,000 active; AID 1259374; in the data active = inhibition above about 50%
TEAD-YAP block: TEAD-YAP interaction inhibition; AID 1259422; inhibition, % at 9.12 µM; 1.4% of 640,000 active; HEK-TIYL cells, TEAD-Gal4/YAP UAS-luciferase luminescence; in the data active = inhibition above about 32%
FBW7 activator: activators of human E3 ligase FBW7 | AlphaScreen FBW7–phospho-cyclin E peptide binding, activator screen | normalized activity (activation), % at 26.1 µM | 0.13% of 650,000 active | AID 1259310 | Q969H0; in the data active = normalized activity above about 1.9%;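 note: purified mutant Fbw7 with reduced substrate affinity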
Of the large screens only hits and unclear results are named; the others gave an inactive call.

CCOc1ccc(CSc2n[nH]c(C)n2)cc1	TEAD-YAP block 88
N#CC(C#N)=NNc1ccc(O)c(C(=O)O)c1	MITF inh 79
Clc1cccc(-n2ncc3c(N4CCOCC4)ncnc32)c1	TEAD-YAP block 71
CC(=O)Nc1ccc(-c2nc3ccc(C)cc3[nH]2)cc1	none
CC(C)Oc1ccc(C(=O)NCCCCCC(=O)O)cc1	TEAD-YAP block 39
CN(C)c1ccc(/C=N/NC(=O)c2n[nH]c3c2CCC3)cc1	TEAD-YAP block 35
Cc1cc(NC(=O)NC(=O)c2cccc(Cl)c2)n[nH]1	none
Clc1ccc(C2=CC(c3ccc(Cl)cc3)n3ncnc3N2)cc1 (stereo unspecified)	none
Cn1nc(CC(=O)Nc2ccc(F)cc2F)c2ccccc2c1=O	TEAD-YAP block 34.5
Cc1cc(O)c2c(c1)C(=O)c1cccc(O)c1C2=O	none
Cc1ccc(S(=O)(=O)N2CCN(c3cc(N4CCCC4)ncn3)CC2)s1	none
CCCOC(=O)C1=C(C)NC(=O)NC1c1ccc(OCCC)c(OC)c1 (stereo unspecified)	none
Cc1ccc2nc(-c3ccccn3)[nH]c2c1	TEAD-YAP block 64
Fc1ccccc1CN(CCN1CCOCC1)C(=S)Nc1ccc(Oc2ccccc2)cc1	none
CN1CCC(NCc2ccccc2C(F)(F)F)CC1	none
COc1ccc(-c2cc3nc4c(c(NCc5cccnc5)n3n2)CCC4)cc1OC	TEAD-YAP block 36
Cc1ccnc(NC(=S)NC(=O)c2ccccc2)c1	TEAD-YAP block 34
COc1cccc(-n2c(=S)sc3c(=O)n(-c4ccccc4C)c(=S)[nH]c32)c1	none
CC(=O)c1cccc(-c2nc(NCCCN3CCCC3=O)c3ncn(C(C)C)c3n2)c1	TEAD-YAP block 44
Fc1cc(-c2nc(Nc3cccc(CN4CCOCC4)c3)ncc2F)cc(N2CCOCC2)c1	TEAD-YAP block 91
Cc1ccc(OC(=O)c2ccccc2Cl)c(-n2nc3ccccc3n2)c1	FBW7 activator 7.6
Cc1ccc(Oc2ccc(S(=O)(=O)N3CCOCC3)cc2S(=O)(=O)N2CCOCC2)c(-n2nc3ccccc3n2)c1	none
CC(=O)N1CCN(Cc2ccc3c(c2)CN(Cc2c(F)ccc(F)c2F)CCO3)CC1	none
CCn1c(-c2ccc(F)cc2)csc1=Nc1cc(OC)c(Cl)cc1OC	TEAD-YAP block 33
N[C@H](Cc1ccc(I)cc1)C(=O)O	none
c1ccc(N2CCN(c3nc(NC4CC4)c4ncn(-c5ccsc5)c4n3)CC2)nc1	TEAD-YAP block 49
